Source: PubChem BioAssay (NCI)
About 79,000 compounds went through this panel and 15% of them were active in at least one assay; those are over-represented in the sample as a whole. Calls of active or inactive are those of the source. No stated cut-off is given here; in the data, active means growth inhibition above about 70%; inactive means the rest.

What was measured:
[1] = NCI Yeast Anticancer Drug Screen. Data for the rad52 strain (AID 147);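 further: 0% = growth of vehicle-treated control cultures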; conditions: S. cerevisiae rad52 mutant growth inhibition, active compounds read high
Summary of the method: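 The repair-mutant yeast strain was incubated with compounds, then growth was read and inhibition derived relative to vehicle.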

[2] = NCI Yeast Anticancer Drug Screen. Data for the wt1 strain (AID 149);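 further: 0% = growth of vehicle-treated wt1 cultures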; conditions: S. cerevisiae wt1 strain (SPY 50644) growth inhibition, active compounds read high
Summary of the method: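 The wt1 strain was treated with compounds, and growth was compared with vehicle-treated cultures to give inhibition.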

[3] = NCI Yeast Anticancer Drug Screen. Data for the rad50EPP+ strain (AID 151);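 further: 0% = growth of vehicle-treated control cultures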; conditions: S. cerevisiae rad50 mutant strain, active compounds read high
Summary of the method: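 Vehicle-normalised growth inhibition; rad50EPP+ yeast strain, altered in DNA damage repair, compound-treated.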

[4] = NCI Yeast Anticancer Drug Screen. Data for the mgt1 strain (AID 153); conditions: S. cerevisiae mgt1 mutant growth inhibition, active compounds read high
Summary of the method: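 Vehicle-normalized growth inhibition is determined in mgt1 yeast, a strain selected for a defined alteration in DNA repair or cell cycle control.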

[5] = NCI Yeast Anticancer Drug Screen. Data for the rad50 strain (AID 155);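 further: 0% = growth of vehicle-only cultures of the same strain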; conditions: S. cerevisiae rad50 strain growth inhibition, active compounds read high
Summary of the method: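 Cells are treated with compound, grown, and their growth is then scored against vehicle-only cultures of the same repair-deficient yeast strain.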

[6] = NCI Yeast Anticancer Drug Screen. Data for the mec2-1 strain (AID 157); conditions: S. cerevisiae mec2-1 strain, active compounds read high
Summary of the method: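 Mutant yeast (mec2-1) grown with compound; growth inhibition relative to vehicle control reported.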

[7] = NCI Yeast Anticancer Drug Screen. Data for the rad14 strain (AID 159);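 further: 0% = growth of vehicle-treated control cultures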; conditions: S. cerevisiae rad14 strain growth inhibition, active compounds read high
Summary of the method: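 Readout: yeast growth inhibition, referenced to vehicle-only cultures. Strain bears a defined alteration in DNA damage repair.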

[8] = NCI Yeast Anticancer Drug Screen. Data for the sgs1 mgt1 strain (AID 161);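 further: 0% = growth of cultures given vehicle only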; conditions: S. cerevisiae sgs1 mgt1 strain, active compounds read high
Summary of the method: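 Percent growth inhibition was derived by comparing compound-exposed mutant yeast with vehicle-exposed cultures. The strain carries alterations in DNA damage repair.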

[9] = NCI Yeast Anticancer Drug Screen. Data for the CLN2oe strain (AID 163);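 further: 0% = growth of vehicle-only control cultures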; conditions: S. cerevisiae CLN2oe strain, active compounds read high
Summary of the method: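 Compounds are applied to yeast harbouring a defined cell-cycle control change; reduced growth compared with vehicle-treated controls gives the value.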

[10] = NCI Yeast Anticancer Drug Screen. Data for the cln2 rad14 strain (AID 165);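 further: 0% = growth equal to vehicle treated cultures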; conditions: S. cerevisiae cln2 rad14 strain, active compounds read high
Summary of the method: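 Readout is yeast growth inhibition versus vehicle-treated controls, using a strain with cln2 and rad14 alterations exposed to compound.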

[11] = NCI Yeast Anticancer Drug Screen. Data for the bub3 strain (AID 167); conditions: S. cerevisiae bub3 mutant strain, active compounds read high
Summary of the method: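 Part of a panel of yeast mutants defective in DNA damage repair or cell cycle regulation. Each strain is grown with compound, and inhibition is calculated relative to solvent-treated cultures.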

[12] = NCI Yeast Anticancer Drug Screen. Data for the wt2 strain (AID 169);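 further: 0% = growth of vehicle-treated yeast cultures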; conditions: S. cerevisiae wt2 strain growth inhibition, active compounds read high
Summary of the method: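 Against vehicle-treated controls, the growth of yeast exposed to each compound was compared, and the inhibition was recorded.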

[13] = NCI Yeast Anticancer Drug Screen. Data for the mlh1 strain (AID 171);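 further: 0% = growth of vehicle-treated control cultures of the same strain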; conditions: S. cerevisiae mlh1 strain growth inhibition, active compounds read high
Summary of the method: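 Measured: yeast growth. Reference: vehicle-treated controls. Organism: strain with a defined alteration affecting DNA damage repair or cell cycle control, treated with compound.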

[14] = NCI Yeast Anticancer Drug Screen. Data for the sgs1 strain (AID 173);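 further: 0% = growth of vehicle-only control cultures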; conditions: S. cerevisiae sgs1 mutant, active compounds read high
Summary of the method: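 Each compound was added to cultures of the altered yeast strain. Growth was recorded, and inhibition was derived by comparison with vehicle controls.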

[15] = NCI Yeast Anticancer Drug Screen. Data for the mlh1 rad18 strain (AID 175); conditions: S. cerevisiae mlh1 rad18 strain growth inhibition, active compounds read high
Summary of the method: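 Genetically defined yeast (DNA repair-deficient) exposed to compounds; growth inhibition determined relative to vehicle.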

[16] = NCI Yeast Anticancer Drug Screen. Data for the rad18 strain (AID 177); conditions: S. cerevisiae rad18 mutant growth inhibition, active compounds read high
Summary of the method: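 Vehicle-treated cultures served as the baseline for scoring compound-induced growth inhibition in DNA-repair-mutant yeast.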

[17] = at 5.0 µM (retest, dose inferred, filed as 0.5)
[18] = at 50.0 µM (retest, dose inferred, filed as 5.0)

Measured: growth inhibition

CSc1nc(=S)[nH]c2c1c(C)nn2-c1ccccc1
active: [5]; [18] 91% | [6]; [18] 97% | [8]; [18] 98% | [8]; at 50.0 µM 72.1% | [11]; [18] 97% | [15]; [18] 84%
inactive: [1]; at 1.2 µM 11% | [1]; at 3.7 µM 18% | [1]; at 11.0 µM 12% | [1]; at 33.0 µM 11% | [1]; at 100.0 µM 41% | [2]; at 1.2 µM 11% | [2]; at 3.7 µM -2% | [2]; at 11.0 µM -1% | [2]; at 33.0 µM -4% | [2]; at 100.0 µM 1% | [3]; at 1.2 µM -17% | [3]; at 3.7 µM -16% | [3]; at 11.0 µM -24% | [3]; at 33.0 µM -10% | [3]; at 100.0 µM 14% | [4]; at 1.2 µM -19% | [4]; at 3.7 µM -15% | [4]; at 11.0 µM -3% | [4]; at 33.0 µM 7% | [4]; at 100.0 µM 35% | [5]; at 1.2 µM 12% | [5]; at 3.7 µM -1% | [5]; [17] 39% | [5]; at 11.0 µM 11% | [5]; at 33.0 µM 11% | [5]; at 50.0 µM 50.8% | [5]; at 100.0 µM 11% | [6]; at 1.2 µM 3% | [6]; at 3.7 µM -6% | [6]; [17] 16% | [6]; at 11.0 µM 1% | [6]; at 33.0 µM -1% | [6]; at 50.0 µM 45.8% | [6]; at 100.0 µM 3% | [7]; at 1.2 µM 9% | [7]; at 3.7 µM 18% | [7]; at 11.0 µM 28% | [7]; at 33.0 µM 23% | [7]; at 100.0 µM 34% | [8]; [17] 42% | [9]; at 1.2 µM -8% | [9]; at 3.7 µM 0% | [9]; at 11.0 µM -4% | [9]; at 33.0 µM 3% | [9]; at 100.0 µM -14% | [10]; [17] 3% | [10]; [18] 62% | [10]; at 50.0 µM 33.8% | [11]; at 1.2 µM -16% | [11]; at 3.7 µM -6% | [11]; [17] 39% | [11]; at 11.0 µM -15% | [11]; at 33.0 µM -17% | [11]; at 50.0 µM 64% | [11]; at 100.0 µM -14% | [12]; at 1.2 µM -14% | [12]; at 3.7 µM 3% | [12]; at 11.0 µM 5% | [12]; at 33.0 µM 12% | [12]; at 100.0 µM 27% | [13]; at 1.2 µM 11% | [13]; at 3.7 µM 9% | [13]; at 11.0 µM 32% | [13]; at 33.0 µM 21% | [13]; at 100.0 µM 41% | [14]; at 1.2 µM 7% | [14]; at 3.7 µM -1% | [14]; at 11.0 µM 9% | [14]; at 33.0 µM 16% | [14]; at 100.0 µM 39% | [15]; [17] 26% | [15]; at 50.0 µM 52.1% | [16]; at 1.2 µM 10% | [16]; at 3.7 µM -10% | [16]; at 11.0 µM 4% | [16]; at 33.0 µM -5% | [16]; at 100.0 µM 36%

Cc1[nH]c2ccccc2c1C(c1ccc(N)cc1)c1c(C)[nH]c2ccccc12
active: [5]; [18] 90% | [5]; at 50.0 µM 95.3% | [6]; [18] 94% | [6]; at 50.0 µM 96.4% | [8]; [18] 96% | [8]; at 50.0 µM 98.2% | [11]; [18] 85% | [11]; at 50.0 µM 98.4% | [15]; [18] 96% | [15]; at 50.0 µM 98.5%
inactive: [1]; at 1.2 µM 3% | [1]; at 3.7 µM 3% | [1]; at 11.0 µM -6% | [1]; at 33.0 µM -1% | [1]; at 100.0 µM 41% | [2]; at 1.2 µM -2% | [2]; at 3.7 µM -1% | [2]; at 11.0 µM -2% | [2]; at 33.0 µM -1% | [2]; at 100.0 µM 45% | [3]; at 1.2 µM 4% | [3]; at 3.7 µM -4% | [3]; at 11.0 µM -4% | [3]; at 33.0 µM -2% | [3]; at 100.0 µM -8% | [4]; at 1.2 µM -3% | [4]; at 3.7 µM 0% | [4]; at 11.0 µM 0% | [4]; at 33.0 µM 0% | [4]; at 100.0 µM 48% | [5]; at 1.2 µM 6% | [5]; at 3.7 µM 3% | [5]; [17] 0% | [5]; at 11.0 µM -5% | [5]; at 33.0 µM 1% | [5]; at 100.0 µM 40% | [6]; at 1.2 µM -1% | [6]; at 3.7 µM -1% | [6]; [17] 4% | [6]; at 11.0 µM -1% | [6]; at 33.0 µM -1% | [6]; at 100.0 µM 45% | [7]; at 1.2 µM 5% | [7]; at 3.7 µM 0% | [7]; at 11.0 µM 0% | [7]; at 33.0 µM 6% | [7]; at 100.0 µM 50% | [8]; [17] 8% | [9]; at 1.2 µM -1% | [9]; at 3.7 µM -3% | [9]; at 11.0 µM -6% | [9]; at 33.0 µM 0% | [9]; at 100.0 µM 25% | [10]; [17] 4% | [10]; [18] 45% | [10]; at 50.0 µM 39% | [11]; at 1.2 µM -3% | [11]; at 3.7 µM -3% | [11]; [17] 0% | [11]; at 11.0 µM -6% | [11]; at 33.0 µM -5% | [11]; at 100.0 µM 38% | [12]; at 1.2 µM -2% | [12]; at 3.7 µM -11% | [12]; at 11.0 µM -10% | [12]; at 33.0 µM -1% | [12]; at 100.0 µM 47% | [13]; at 1.2 µM 1% | [13]; at 3.7 µM -1% | [13]; at 11.0 µM -2% | [13]; at 33.0 µM 0% | [13]; at 100.0 µM 50% | [14]; at 1.2 µM -12% | [14]; at 3.7 µM -14% | [14]; at 11.0 µM -19% | [14]; at 33.0 µM -5% | [14]; at 100.0 µM 62% | [15]; [17] 6% | [16]; at 1.2 µM 4% | [16]; at 3.7 µM 4% | [16]; at 11.0 µM -1% | [16]; at 33.0 µM 0% | [16]; at 100.0 µM 47%
